# Records with an inconclusive call do not appear. A call without a number means that no potency is given here. Active and inactive are the calls of the source. Calls come from the whole dose curve; as a rule, active = well fitted inhibition curve with a large enough effect; inconclusive = small, poorly fitted or top-dose-only effect; inactive = flat fitted curve, though single readings scatter.
# Experiment: P-glycoprotein substrates identified in KB-8-5-11 adenocarcinoma cell line, qHTS therapeutic library screen (AID 1346987); note: nearly all actives have a fitted effect of over 65% in size
# Conditions: KB-8-5-11 (P-gp overexpressing) viability, CellTiter-Glo, 72 h; series mostly up to 44.5 µM
# Outline: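 KB-8-5-11, a colchicine-selected P-gp-overexpressing KB-3-1 subline, was grown without colchicine for the assay. Cells were seeded at 500 cells/well, dosed in concentration-response and incubated 72 h at 37 degree C, 5% CO2. Viability was read by CellTiter-Glo luminescence.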
# Potency is the fitted concentration of half-maximal effect.
row,SMILES,Potency
1,CCN1CCN(Cc2ccc(NC(=O)Nc3ccc(Oc4cc(NC)ncn4)cc3)cc2C(F)(F)F)CC1,inactive
2,C/C(=C/CO)CC[C@@H]1[C@@](C)(O)CCC2C(C)(C)CCC[C@]21C (stereo partly drawn),inactive
3,Cc1c(NC(=O)c2cc(C(N)=O)nc3cc(F)ccc23)c(C(F)(F)F)nn1Cc1ccc(C#N)cc1,inactive
4,CC(=O)C=C=C1C(C)(C)CC(O[C@@H]2O[C@H](CO)[C@@H](O)[C@H](O)[C@H]2O)CC1(C)O (stereo partly drawn),inactive
5,O=C(Nc1nc2ccccc2n1CCc1ccccc1)c1ccccc1,inactive
6,C=C(CO)C12OC1C1(C)C(=CC2=O)C(O)C(O)CC1C (stereo not drawn),inactive
7,CC1(C)CCCC2(C)C1CC=C1C(=O)OC(O)C12O (stereo not drawn),inactive
8,CC(=O)NCC(=O)N1C2CCC1c1cc(Nc3ncc(C(F)(F)F)c(NC4CCC4)n3)ccc12 (stereo not drawn),1840 nM (active)

# Source: PubChem BioAssay (NCATS)
